The text below walks through data of PubChem BioAssay (NCATS).

Where “and” joins values, the source holds several entries; their conditions need not be identical. Equal values may be shown once. Records with an inconclusive call do not appear. Calls of active or inactive are those of the source. Calls come from the whole dose curve; as a rule, active = well fitted cell-killing curve with a large enough effect; inconclusive = small, poorly fitted or top-dose-only effect; inactive = flat fitted curve, though single readings scatter.

A short description of test [1]: Cell Viability - LYMP2-025 (AID 976). An outline of the steps: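 Seed 2500 LYMP2-025 cells/well; 5 hr at 37 C; add compound; 24 hr at 37 C; add CellTiter-Glo; 30 min RT; read luminescence. AC50 from Hill-modelled concentration-response.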
The nature of test [2]: Cell Viability - LYMP2-002 (AID 977).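 Note: compound exposure lasted 24 h at 37 °C.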 An outline of the steps: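 Human lymphoblastoid LYMP2-002 cells, 2500 per well, exposed to compounds for 24 h at 37 C in complete medium; viability read as intracellular ATP by CellTiter-Glo luminescence, AC50 from Hill fits.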
Test [3] is described as follows: Cell Viability - LYMP2-007 (AID 979).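 Note: cells exposed to compound for 24 h before reading; nearly all actives have a fitted effect of over 60% in size.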 An outline of the steps: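 Luminescent ATP signal (CellTiter-Glo) serves as the viability read-out after 24 hr compound treatment of lymphoblastoid cells in complete medium at 37 C. Concentration-response data were fitted to the Hill equation to give AC50 values.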
Test [4] in a line: Cell Viability - LYMP2-008 (AID 980). Note: nearly all actives have a fitted effect of over 60% in size. The method in brief: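 qHTS, human lymphoblastoid line, 2500 cells/well; 5 hr preincubation, 24 hr compound, 37 C. CellTiter-Glo ATP luminescence. AC50 via Hill equation. Tetraoctylammonium bromide positive control.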
Test [5] is described as follows: Cell Viability - LYMP2-010 (AID 981). Note: nearly all actives have a fitted effect of over 55% in size. The method in brief:
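Luminescent ATP signal (CellTiter-Glo) served as the viability read-out. Cells of the human lymphoblastoid line were treated with compound over a concentration range for 24 hours at 37 C, and AC50 values came from Hill-equation modeling.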

A short description of test [6]: Cell Viability - LYMP2-012 (AID 982).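 Note: cellular ATP by luciferase luminescence where a drop means cytotoxicity; cells exposed to compound for one day before reading; nearly all actives have a fitted effect of over 55% in size.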
The nature of test [7]: Cell Viability - LYMP2-014 (AID 983). Note: nearly all actives have a fitted effect of over 50% in size. An outline of the steps:
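Luminescent ATP signal (CellTiter-Glo, 30 min at room temperature) serves as the viability read-out after 24 hr compound exposure at 37 C. Cells were seeded at 2500 per well and settled 5 hr beforehand.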

Test [8] in a line: Cell Viability - LYMP2-016 (AID 984). Note: nearly all actives have a fitted effect of over 55% in size. The method in brief:
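Human lymphoblastoid cells (LYMP2-016), 2500/well in complete medium, preincubated 5 hr at 37 C, then compound-treated 24 hr at 37 C. Intracellular ATP read by CellTiter-Glo luminescence after 30 min at room temperature; AC50 from Hill-equation concentration-response fits.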

Test [9] can be described thus: Cell Viability - LYMP2-018 (AID 985). Note: nearly all actives have a fitted effect of over 50% in size. An outline of the steps: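 Luminescent ATP signal (CellTiter-Glo, read after 30 min at room temperature) reports viable cells after 24 hr compound treatment at 37 C. Concentration-response data were fitted to the standard Hill equation for AC50.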
Test [10] in a line: Cell Viability - LYMP2-020 (AID 986). Note: nearly all actives have a fitted effect of over 55% in size. The method in brief:
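Luminescent ATP signal (CellTiter-Glo, 30 min at room temperature) is the read-out after 24 h compound treatment of lymphoblastoid cells at 37 C. AC50 values come from Hill-equation fits across concentrations.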
Potency is the fitted concentration of half-maximal effect.

On to `c1ccc2c(c1)Nc1ccccc1S2`, for which the Potency result in test [1], in test [2], in test [3], in test [4], in [5] and in test [6] was “inactive” throughout. In addition, the Potency result in test [7], in test [8], in [9] and in [10] was “inactive” throughout.
Consider `N[C@@H](Cc1ccc(N(CCCl)CCCl)cc1)C(=O)O`, for which the Potency in test [2] is 39.8 µM (active); in test [3] it was 25.1 µM (active); in test [4], 31.6 µM (active); in test [5], 31.6 µM (active); in test [6] it was 31.6 µM (active); in test [7], 31.6 µM (active). In addition, the Potency in test [8] is 25.1 µM (active); in test [9], 25.1 µM (active); in test [10], 39.8 µM (active).
`CC(COc1ccccc1)N(CCCl)Cc1ccccc1` (centres undefined): the Potency in test [2] was 50.1 µM (active); in test [3] it was 39.8 µM (active); in test [4], 39.8 µM (active); in test [10], 50.1 µM (active).
Regarding `CCOP(=S)(OCC)Oc1cc(C)nc(C(C)C)n1`, the Potency entry in test [1], in [2], in [3], in [4], in test [5] and in [6] was “inactive” throughout. Moreover, the Potency entry in test [7], in [8], in [9] and in [10] was “inactive” throughout.
Consider `CNCC(O)c1ccc(O)cc1` (centres undefined), for which the Potency result in test [1], in [2], in [3], in [4], in [5] and in [6] was “inactive” in each case. The Potency result in test [7], in test [8], in test [9] and in test [10] was “inactive” each time.
For the molecule `Oc1ccccc1-c1ccccc1`, the Potency entry in test [1], in test [2], in test [3], in test [4], in test [5] and in [6] was “inactive” in each case. Moreover, the Potency entry in [7], in test [8], in test [9] and in test [10] was “inactive” each time.
Regarding `Oc1cccc2cccnc12`, the Potency was 25.1 µM (active) and 15.8 µM (active) in test [2]; 15.8 µM (active) in test [3]; 15.8 µM (active) and 12.6 µM (active) in test [4]; 12.6 µM (active) and 10 µM (active) in [5]; 15.8 µM (active) and 10 µM (active) in test [6]; 15.8 µM (active) and 12.6 µM (active) in test [7]. Further, the Potency in test [8] is 15.8 µM (active); in test [9] it was 12.6 µM (active) and 10 µM (active); in test [10], 12.6 µM (active) and 10 µM (active).
Take `Clc1ccc(COC(Cn2ccnc2)c2ccc(Cl)cc2Cl)cc1` (centres undefined): the Potency in [3], in test [4] and in [9] was 50.1 µM (active) each time.
As for `NCC(O)c1ccc(O)cc1` (centres undefined), the Potency entry in test [1], in test [2], in [3], in test [4], in test [5] and in test [6] was “inactive” throughout. Besides, the Potency entry in test [7], in test [8], in test [9] and in [10] was “inactive” in each case.
As to `C[C@]12C/C(=C/O)C(=O)C[C@@H]1CC[C@@H]1[C@@H]2CC[C@@]2(C)[C@H]1CC[C@]2(C)O`, the Potency entry in test [1] is “inactive”. The Potency in test [5] was 50.1 µM (active).
On to `CCCC(C)(COC(N)=O)COC(=O)NC(C)C` (centres undefined), for which the Potency entry in test [1], in test [2], in test [3], in test [4], in test [5] and in test [6] was “inactive” each time. The Potency entry in test [7], in test [8], in [9] and in test [10] was “inactive” each time.
As to `Oc1ccc(Cl)cc1Cc1ccccc1`, the Potency result in [1], in test [2], in test [3], in test [4], in test [5] and in test [6] was “inactive” in each case. Further, the Potency result in test [7], in [8], in test [9] and in test [10] was “inactive” throughout.
For `OCCOc1ccccc1`, the Potency result in test [1], in test [2], in test [3], in [4], in [5] and in test [6] was “inactive” each time. Further, the Potency result in test [7], in [8], in [9] and in test [10] was “inactive” each time.
Regarding `CC(=O)Oc1ccccc1C(=O)Nc1ncc([N+](=O)[O-])s1`, the Potency was 31.6 µM (active) in [1]; 31.6 µM (active) in [2]; 31.6 µM (active) in test [4]; 39.8 µM (active) in test [5]; 39.8 µM (active) in test [6]; 39.8 µM (active) in [8]. Moreover, the Potency in test [9] was 39.8 µM (active).
